# EBI2 block – blocks human EBI2 receptor beta-arrestin signaling | inhibition, % at 5 µM | P32249 | 360,000 compounds, 0.81% hits | EBI2 beta-arrestin recruitment, luminescence, 7a,25-OHC stimulated; in the data active means inhibition above about 38%;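 further: enzyme fragment complementation signal reports receptor beta-arrestin coupling in cells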
# Target sequence (P32249 whole entry, looked up, the tested form may be a part): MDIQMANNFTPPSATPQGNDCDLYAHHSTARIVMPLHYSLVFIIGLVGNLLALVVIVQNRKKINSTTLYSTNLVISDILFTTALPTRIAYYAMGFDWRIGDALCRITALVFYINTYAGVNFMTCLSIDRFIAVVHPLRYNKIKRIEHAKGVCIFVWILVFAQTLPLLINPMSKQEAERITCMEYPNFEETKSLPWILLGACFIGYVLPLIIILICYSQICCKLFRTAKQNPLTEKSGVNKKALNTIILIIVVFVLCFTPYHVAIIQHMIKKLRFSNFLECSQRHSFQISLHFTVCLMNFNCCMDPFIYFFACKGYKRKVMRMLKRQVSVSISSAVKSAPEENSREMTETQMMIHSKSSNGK
# TIM10 inh – TIM10 yeast growth inhibition; S. cerevisiae TIM10 strain growth, BacTiter-Glo luminescence, 24 h; inhibition, % at 10 µM; 330,000 compounds, 1.4% hits;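 active means inhibition of 40% or more at the single tested concentration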;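 further: wild-type TIM10 isogenic control strain grown at permissive 25 °C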
# PfHsp90 yeast 2 – growth inhibition of yeast expressing Plasmodium Hsp90 | S. cerevisiae expressing PfHsp90, BacTiter-Glo ATP, 48 h; yeast lacking PDR1 and PDR3 efflux regulators | inhibition, % at 9.4 µM | 310,000 compounds, 0.32% hits;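 active means every replicate shows inhibition above about 80%, whatever the replicate mean, limit read from the data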
# tim23-1 inh – inhibits growth of tim23-1 mutant yeast; S. cerevisiae tim23-1 growth, BacTiter-Glo luminescence, 24 h; AID 463212; inhibition, % at 20 µM; 330,000 compounds, 1.3% hits;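 active means growth inhibition of the mutant yeast at or above 50%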;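 further: temperature-sensitive mutant grown at 25 °C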
# tim10-1 inh – tim10-1 yeast growth inhibition | 330,000 compounds, 2.2% hits | inhibition, % at 20 µM | S. cerevisiae tim10-1 ts strain growth, BacTiter-Glo, 24 h;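 active means inhibition of at least 40%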;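 further: mutant grown at 25 °C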
# SKKanGAS inh – inhibitors of SKKanGAS S. pyogenes growth in kanamycin (SK-promoter or general growth effect); inhibition, % at 7.5 µM; 300,000 compounds, 1.3% hits; BacTiter-Glo, 6 h;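 active means mean replicate score, as percent of positive control median, at least 50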;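 further: strain carries kanamycin resistance gene driven by streptokinase promoter and grows in 40 µg/ml kanamycin; loss of luminescence reflects streptokinase promoter inhibition or plain growth inhibition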
# tim10-1 conf – confirmation of tim10-1 mutant yeast growth inhibitors; inhibition, % at 20 µM; AID 463213; S. cerevisiae tim10-1 ts strain growth, BacTiter-Glo, 24 h; shares compounds with tim10-1 inh; 7,400 compounds, 56% hits;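 active means inhibition of yeast growth at or above a set limit in either of two repeat tests at 20 µM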;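 further: tim10-1 mutant grown at permissive 25 °C to find synthetic lethal compounds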
# A number is an active result; . = inactive; / = no result shown. This is a sample that favours compounds with a hit; in the whole collection about 4.7% have one here.
SMILES,EBI2 block,TIM10 inh,PfHsp90 yeast 2,tim23-1 inh,tim10-1 inh,SKKanGAS inh,tim10-1 conf
O=C(N=Nc1ccc(NOC(=O)c2ccccc2Br)cc1)c1ccccc1O,/,.,/,.,50,.,37
CC1=C(C(=O)O)N2C(=O)C(NC(=O)c3nn(C)cc3Cl)C2SC1 (centres undefined),.,.,.,.,.,.,/
O=C(N/N=C/C=C/c1ccccc1[N+](=O)[O-])c1cccs1,.,.,.,.,.,.,/
CCCC1=Nc2cc(C(=O)N3CCC(C(=O)OCC)CC3)ccc2Sc2ccccc21,.,.,.,.,41,.,.
O=C(O)/C=C/c1ccc(OCc2cccc(F)c2)cc1,.,.,.,.,.,.,/
NNC(=O)c1cccc(COc2ccc3c(c2)CCC3)c1,.,.,.,.,47,.,.
OCCn1c(-c2ccc3c(c2)OCO3)csc1=Nc1ccccc1,.,.,.,.,48.3,.,32.6
O=C(COc1ccc(S(=O)(=O)NC2CCCCC2)cc1)N1CCN(c2cccc(Cl)c2)CC1,.,.,.,.,46,.,.
CC(C)C1NC2(C(=O)c3ccccc3C2=O)C2C(=O)N(c3ccc(F)cc3)C(=O)C12 (centres undefined),.,.,.,.,40,.,30
Cc1cnc(=O)[nH]c1SCc1cccc([N+](=O)[O-])c1,.,.,.,.,.,.,/
OCCN1CCN(CCCN2c3ccccc3Sc3ccc(Cl)cc32)CC1,/,.,.,.,43,.,.
CC1=CC(C)(C)Nc2ccc(OC(=O)CN3C(=O)c4ccccc4C3=O)cc21,.,.,.,.,46.9,.,32.5
Cc1cc(NC(=O)c2cc(-c3cccc(OCC(C)C)c3)nc3ccccc23)no1,.,.,.,.,.,.,/
O=C1C2ON(c3ccc(Cl)cc3)C(c3ccco3)C2C(=O)N1c1ccccc1 (centres undefined),.,.,.,.,44,.,35
O=C(NCCO)c1ccc(-c2cnc3cccnn23)cc1,.,/,/,/,/,/,/
COc1ccc(C)cc1NC(=O)NCCC1=CCCCC1,.,.,/,.,43.1,.,30.8
CCOC(=O)C1(C)CCCN1C(=O)c1sccc1C (centres undefined),.,/,/,/,/,/,/
OCCN1CCN(CC/C=C2/c3ccccc3Sc3ccc(Cl)cc32)CC1,.,.,.,.,44,/,.
COc1ccc([C@@H]2CC(=O)c3c(O)cc(O)cc3O2)cc1O,.,.,.,.,.,/,/
c1ccc(-c2nc(CSc3n[nH]c(-c4cccs4)n3)cs2)cc1,.,.,.,.,42,.,34
Fc1ccc(Nc2ncnc3sc4c(c23)CCC4)cc1,.,.,.,.,43,.,.
O=C(Nc1cccc(C(F)(F)F)c1)c1cccnc1,.,.,/,.,.,/,/
COc1ccc(CCNC(=O)c2ccc(S(=O)(=O)N3CCCCC3)cc2)cc1,.,.,.,.,.,/,/
O=C(N/N=C/c1ccc(Br)o1)/C(=C/c1ccc([N+](=O)[O-])cc1)NC(=O)c1ccccc1,.,.,.,.,.,.,/
COC(=O)Cc1ccc(NC(=O)c2ccc3c(c2)C(=O)N(Cc2cccnc2)C3=O)cc1,.,.,.,.,.,.,/
SMILES,EBI2 block,TIM10 inh,PfHsp90 yeast 2,tim23-1 inh,tim10-1 inh,SKKanGAS inh,tim10-1 conf
Cc1cccc(C2Nc3cccc4cccc(c34)N2)c1,.,.,.,.,41,.,.
Cn1c2ccccc2c(=O)c2ccc(C#CC3(O)CCCCC3)cc21,.,.,.,.,47,63,34
CNc1ccccc1C(C)(C)c1cc(-c2cccc([N+](=O)[O-])c2)no1,.,.,.,.,42.6,.,33.4
COc1ccc(-c2cc(C(F)(F)F)c(C#N)c(SCC(=O)Nc3ccc(C)cc3)n2)cc1,.,.,.,.,.,.,/
Oc1ccc2ccccc2c1/C=N/n1cnnc1,.,.,/,.,.,.,/
Cc1cc(-c2ccc(C)c(S(=O)(=O)NCc3cccc(Br)c3)c2)on1,.,.,.,.,41,.,.
C(=NN=Cc1c[nH]c2ccccc12)c1c[nH]c2ccccc12,.,/,/,/,/,/,/
COc1cccc(N2C(=O)CC(N3CCC(C(N)=O)(N4CCCCC4)CC3)C2=O)c1 (centres undefined),.,.,.,.,.,.,/
Cc1ccc(N=c2c([N+](=O)[O-])nn(-c3ccccc3)n2O)c(C)c1,.,.,.,.,47,.,42
O=C(CN1CCN(c2ccc(F)cc2)CC1)Nc1nccs1,.,.,.,.,.,.,/
CCCOC(=O)c1ccc(NC(=O)c2ccccc2OC)cc1,.,.,.,.,.,.,/
O=C(CSc1ccccc1C(=O)NCc1ccccc1)NC12CC3CC(CC(C3)C1)C2,.,.,.,.,40,.,32
S=C(NCC1CCCO1)NC1CCCCC1 (centres undefined),.,.,.,.,.,.,/
COc1cccc(NC(=O)N2CCc3ccccc3C2)c1,.,.,.,.,.,.,/
CC(=C/c1ccccc1)/C=N/n1c(C)n[nH]c1=S,.,.,.,.,.,.,/
CC(CN1C(C)CCCC1C)OC(=O)c1ccc(Cl)cc1Cl (centres undefined),.,.,.,.,.,.,/
CCCN1C(=O)c2ccc(C(=O)Nc3cc(C)ccc3O)cc2C1=O,.,.,.,.,44,.,.
CC(C)(C)C1CCSC2=NCCC[C@]2(c2ccccc2)C1 (some centres undefined),.,/,/,/,/,/,/
CC1CC(C)CN(C(=O)/C(=C\c2ccccc2)c2ccccc2)C1 (centres undefined),.,.,.,.,.,.,/
Cc1nc2c(Cl)c(C)nn2c2c1CCC2,.,.,/,.,41.1,.,.
CCOC(=O)c1c(N=CN(C)C)c2cc([N+](=O)[O-])cnc2n1C,.,.,.,.,.,.,/
CN(c1ccccc1)C1CCCCC1NS(=O)(=O)c1ccc(Cl)cc1 (centres undefined),.,.,.,.,50,.,36
CCCC(O)(c1ccccc1)C(CN1CCOCC1)c1ccccc1 (centres undefined),.,.,.,.,40.7,.,.
Cc1cc(C)c(C(=O)c2ccccc2C(=O)O)c(C)c1,.,/,/,/,/,/,/
NS(=O)(=O)c1ccc(Nc2nc(-c3ccc(O)cc3O)cs2)cc1,.,.,.,.,.,.,/
COc1ccc(-c2ccccc2)cc1NC(=O)C1(C)CCN1C(=O)C(C)C (centres undefined),.,/,/,/,/,/,/
COc1cc(C2=NOC(C(=O)N3CCCc4ccccc43)C2)cc(OC)c1OC (centres undefined),.,.,.,.,40.1,.,.
c1ccc(Cn2nnnc2C(c2ccccc2)N2CCN(c3nc4ccccc4s3)CC2)cc1 (centres undefined),.,.,.,.,.,.,/
C/C(=N\NC(=S)Nc1ccc(C)cc1)c1cccc(N)c1,.,.,.,.,41.7,.,.
CSc1ccc(S(=O)(=O)NCc2ccccc2)cc1,.,.,.,.,46,.,31

# High-throughput results (PubChem BioAssay)
